Data as given in PubChem BioAssay (NCI).
Compounds without any hit were thinned out: in the full panel of roughly 83,000, 20% have a hit.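 For each line, cells grew in 96-well plates with the test compound present at a single concentration for 48 hours.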 Activity calls are given as the source filed them. How the source made its calls: active means growth percent below 10; inactive means the rest.

What was measured:
Experiment in all cases: NCI-60 one-dose screen, 48 h (100 = growth as untreated, 0 = no growth, -100 = all killed)
Conditions in all cases: 10 µM unless noted
HCT-15 colon = test system: HCT-15 colon
HT29 colon = test system: HT29 colon
SNB-75 CNS = test system: SNB-75 CNS
SNB-19 CNS = test system: SNB-19 CNS
U251 CNS = test system: U251 CNS
PC-3 prostate = test system: PC-3 prostate
SK-MEL-5 melanoma = test system: SK-MEL-5 melanoma
UACC-62 melanoma = test system: UACC-62 melanoma
LOX IMVI melanoma = test system: LOX IMVI melanoma
SK-MEL-28 melanoma = test system: SK-MEL-28 melanoma

Measured: growth

Oc1ccc(Cl)cc1/C=N\NC(=S)N/N=C/c1cc(Cl)ccc1O
inactive: HCT-15 colon 23% | HT29 colon 33.9% | SNB-75 CNS 77.7% | SNB-19 CNS 39.8% | U251 CNS 25.9% | PC-3 prostate 25.8% | LOX IMVI melanoma 15.7% | SK-MEL-28 melanoma 58.4%
active: SK-MEL-5 melanoma -32.6% | UACC-62 melanoma 3.04%

COc1ccc(NC(=O)c2sc3nc(C)c(C(=O)/C=C/c4ccccc4)cc3c2N)cc1
inactive: SNB-75 CNS 12.2% | SNB-19 CNS 10.6% | PC-3 prostate 52.6% | SK-MEL-5 melanoma 74.3% | UACC-62 melanoma 51.8% | SK-MEL-28 melanoma 85.7%
active: HCT-15 colon 0.101% | HT29 colon 0.196% | U251 CNS 1.8% | LOX IMVI melanoma -74.7%

O=S(=O)(NCCNc1nccc(-c2c(-c3ccc(F)c(O)c3)nc3sccn23)n1)c1ccc(O)cc1
inactive: HCT-15 colon 33.1% | HT29 colon 17% | SNB-75 CNS 58.9% | SNB-19 CNS 56.3% | U251 CNS 56.8% | PC-3 prostate 22.4% | UACC-62 melanoma 17.4% | LOX IMVI melanoma 32.2% | SK-MEL-28 melanoma 55.2%
active: SK-MEL-5 melanoma 5.55%

Cc1ccc(Nc2cc(N)nc(N)n2)cc1Cl
inactive: HCT-15 colon 97.1% | HT29 colon 98.2% | SNB-75 CNS 80.2% | SNB-19 CNS 104% | U251 CNS 97.3% | PC-3 prostate 94.2% | SK-MEL-5 melanoma 97.5% | UACC-62 melanoma 90.8% | LOX IMVI melanoma 97.3% | SK-MEL-28 melanoma 109%

CCSc1nc2scc(C)c2c(=O)[nH]1
inactive: HCT-15 colon 104% | HT29 colon 105% | SNB-75 CNS 90.2% | SNB-19 CNS 96.5% | U251 CNS 97.1% | PC-3 prostate 98.7% | SK-MEL-5 melanoma 99.9% | UACC-62 melanoma 94.1% | LOX IMVI melanoma 99.7% | SK-MEL-28 melanoma 105%

Cc1ccc2c(n1)C(=O)C(Br)=C(CC(C)C)C2=O
inactive: HCT-15 colon 104% | HT29 colon 108% | SNB-75 CNS 97.3% | SNB-19 CNS 101% | U251 CNS 97.8% | PC-3 prostate 97.5% | SK-MEL-5 melanoma 98.1% | UACC-62 melanoma 93.9% | LOX IMVI melanoma 98.1% | SK-MEL-28 melanoma 105%

O=C(c1ccncc1)N1N=C(c2ccc(Cl)cc2)C[C@H]1c1cn(-c2ccccc2)nc1-c1ccccc1
inactive: HCT-15 colon 82.4% | HT29 colon 104% | SNB-75 CNS 72.7% | SNB-19 CNS 88.6% | U251 CNS 61.1% | PC-3 prostate 79.5% | SK-MEL-5 melanoma 90.7% | UACC-62 melanoma 91.7% | LOX IMVI melanoma 79.9% | SK-MEL-28 melanoma 96%

COc1ccc(C2=Nc3c(N)nc(N)nc3NC(c3cccc(Nc4ccnc5cc(C(F)(F)F)ccc45)c3)C2)cc1 (stereo not given)
inactive: HCT-15 colon 36.6% | HT29 colon 30.4% | SNB-75 CNS 65.6% | SNB-19 CNS 73.1% | U251 CNS 60.4% | PC-3 prostate 48.4% | SK-MEL-5 melanoma 61.4% | UACC-62 melanoma 88.9% | LOX IMVI melanoma 65.3% | SK-MEL-28 melanoma 91.5%

O=C1C(Cl)=C(NCCCCCCNC2=C(Cl)C(=O)c3ccccc3C2=O)C(=O)c2ccccc21
inactive: HCT-15 colon 63.3% | HT29 colon 98.7% | SNB-75 CNS 117% | SNB-19 CNS 96.3% | U251 CNS 89.9% | PC-3 prostate 82.2% | SK-MEL-5 melanoma 53.2% | UACC-62 melanoma 83.5% | LOX IMVI melanoma 36.3% | SK-MEL-28 melanoma 111%

NNc1nc(-c2cccnc2)nc2c1sc(=S)n2-c1ccccc1
inactive: HCT-15 colon 96.3% | HT29 colon 90.3% | SNB-75 CNS 87.4% | SNB-19 CNS 113% | U251 CNS 90.6% | PC-3 prostate 72.6% | SK-MEL-5 melanoma 98.4% | UACC-62 melanoma 108% | LOX IMVI melanoma 86.7% | SK-MEL-28 melanoma 119%

O=C(Nc1cccc(-c2ccc(Cl)c(C(F)(F)F)c2)c1)C1CCN(Cc2cccc3cccnc23)CC1
active: HCT-15 colon -83% | HT29 colon -62.2% | U251 CNS -82.4% | SK-MEL-5 melanoma -93.4% | LOX IMVI melanoma -98.2% | SK-MEL-28 melanoma -67.6%
inactive: SNB-75 CNS 40.3% | SNB-19 CNS 61.4% | PC-3 prostate 10.8% | UACC-62 melanoma 25.9%

CCOC(=O)[C@@H]1CSC(CC)=C(C(=O)O)N1
inactive: HCT-15 colon 104% | HT29 colon 111% | SNB-75 CNS 115% | SNB-19 CNS 100% | U251 CNS 94.6% | SK-MEL-5 melanoma 103% | UACC-62 melanoma 94.4% | LOX IMVI melanoma 104% | SK-MEL-28 melanoma 101%
active: PC-3 prostate -9.62%

CCOc1nc(-c2ccccc2)cc2c(O)c(C(=O)N/N=C/c3ccccc3)[nH]c(=O)c12
inactive: HCT-15 colon 104% | HT29 colon 105% | SNB-75 CNS 122% | SNB-19 CNS 105% | U251 CNS 106% | PC-3 prostate 93.5% | SK-MEL-5 melanoma 102% | UACC-62 melanoma 103% | LOX IMVI melanoma 109% | SK-MEL-28 melanoma 114%

CN(C)c1ccc(-c2c(C#N)c(N)nn2C(=O)c2ccc(NC(=O)c3ccccn3)cc2)cc1
inactive: HCT-15 colon 85.2% | HT29 colon 113% | SNB-75 CNS 102% | SNB-19 CNS 99.4% | U251 CNS 99.3% | PC-3 prostate 77.4% | SK-MEL-5 melanoma 101% | UACC-62 melanoma 73.2% | LOX IMVI melanoma 65.3% | SK-MEL-28 melanoma 108%

CCCCCCC12CCC(=O)N1CCc1cncn12 (stereo not given)
inactive: HCT-15 colon 102% | HT29 colon 100% | SNB-75 CNS 116% | SNB-19 CNS 105% | U251 CNS 100% | PC-3 prostate 98.3% | SK-MEL-5 melanoma 99.1% | UACC-62 melanoma 95.6% | LOX IMVI melanoma 102% | SK-MEL-28 melanoma 112%

CC(=O)Oc1ccc(N2C(=O)C(Cl)=C(Nc3cccc(C(F)(F)F)c3)C2=O)cc1
inactive: HCT-15 colon 84% | HT29 colon 104% | SNB-75 CNS 95.1% | SNB-19 CNS 93% | U251 CNS 97.4% | PC-3 prostate 96.3% | SK-MEL-5 melanoma 105% | UACC-62 melanoma 87.8% | LOX IMVI melanoma 88.7% | SK-MEL-28 melanoma 101%

NC(=O)c1cccc(-n2ccc3cc(NC(=O)c4ccc(N5CCOCC5)c(C(F)(F)F)c4)ccc32)n1
inactive: HCT-15 colon 33.8% | HT29 colon 14.3% | SNB-75 CNS 52.8% | SNB-19 CNS 70.7% | U251 CNS 44.1% | PC-3 prostate 34.5% | SK-MEL-5 melanoma 49.7% | UACC-62 melanoma 50.9% | LOX IMVI melanoma 64.4% | SK-MEL-28 melanoma 64.7%

Cc1nc2sc(C(=O)Nc3cccc4ccccc34)c(N)c2cc1C(O)c1ccccc1 (stereo not given)
inactive: HCT-15 colon 13.1% | HT29 colon 10.5% | SNB-75 CNS 68.8% | SNB-19 CNS 26.2% | PC-3 prostate 14.8% | UACC-62 melanoma 17.8% | LOX IMVI melanoma 21.4% | SK-MEL-28 melanoma 54.3%
active: U251 CNS 1.5% | SK-MEL-5 melanoma -53.1%

CSc1nc2ccccc2cc1/C=[N+](\[O-])c1ccccc1
inactive: HCT-15 colon 18.7% | HT29 colon 80.2% | SNB-75 CNS 67.3% | SNB-19 CNS 72.9% | U251 CNS 46.2% | PC-3 prostate 40.9% | SK-MEL-5 melanoma 52.5% | UACC-62 melanoma 51.5% | LOX IMVI melanoma 38.1% | SK-MEL-28 melanoma 93.8%

CC/C(=C(/c1ccc(Cl)cc1)c1ccc(OCCN(C)C)cc1)c1ccc(Cl)cc1
inactive: HCT-15 colon 32.2% | HT29 colon 22.4% | SNB-75 CNS 61.9% | SNB-19 CNS 78.4% | U251 CNS 37.8% | PC-3 prostate 71.4% | SK-MEL-5 melanoma 86.4% | UACC-62 melanoma 96.3% | LOX IMVI melanoma 65.3% | SK-MEL-28 melanoma 90.3%

O=C(NCc1ccc(Cl)cc1Cl)C1CCC(=O)N1c1cccs1 (stereo not given)
inactive: HCT-15 colon 96.5% | HT29 colon 89.9% | SNB-75 CNS 77.6% | SNB-19 CNS 99.9% | U251 CNS 89.4% | PC-3 prostate 87.4% | SK-MEL-5 melanoma 102% | UACC-62 melanoma 80.7% | LOX IMVI melanoma 89.1% | SK-MEL-28 melanoma 93.4%

CNc1nnc2n(-c3ccccc3)c(=O)c3cnn(-c4ccccc4)c3n12
inactive: HCT-15 colon 76.2% | HT29 colon 51.3% | SNB-75 CNS 73.1% | SNB-19 CNS 110% | U251 CNS 71.4% | PC-3 prostate 62.7% | SK-MEL-5 melanoma 100% | UACC-62 melanoma 95.4% | LOX IMVI melanoma 82.6% | SK-MEL-28 melanoma 103%

CCc1ncnc2c1ccn2C(C)c1ccc(OC)c(F)c1 (stereo not given)
inactive: HCT-15 colon 39.2% | HT29 colon 14% | SNB-75 CNS 35.8% | SNB-19 CNS 53.2% | U251 CNS 35.3% | PC-3 prostate 53.8% | SK-MEL-5 melanoma 33% | UACC-62 melanoma 39.8% | LOX IMVI melanoma 45.3% | SK-MEL-28 melanoma 66.5%

CC(C)(Sc1cc(C(C)(C)C)c(O)c(C(C)(C)C)c1)Sc1cc(C(C)(C)C)c(OC(=O)CCCC(=O)O)c(C(C)(C)C)c1
inactive: HCT-15 colon 27.8% | HT29 colon 40.8% | SNB-75 CNS 112% | SNB-19 CNS 57.1% | U251 CNS 47.1% | PC-3 prostate 33.9% | SK-MEL-5 melanoma 54.1% | UACC-62 melanoma 26.1% | LOX IMVI melanoma 59% | SK-MEL-28 melanoma 70.6%

CN(C)CC1CCC(CN(C)C)C1=O (stereo not given)
inactive: HCT-15 colon 105% | HT29 colon 103% | SNB-75 CNS 102% | SNB-19 CNS 102% | U251 CNS 102% | PC-3 prostate 96.7% | SK-MEL-5 melanoma 108% | UACC-62 melanoma 102% | LOX IMVI melanoma 106% | SK-MEL-28 melanoma 112%

O=S(=O)(Nc1cc(F)cc(Cl)c1)c1ccc(-c2cnc(C3CC3)o2)cc1
active: HT29 colon 4.89% | SNB-75 CNS -22.1%
inactive: HCT-15 colon 25.4% | SNB-19 CNS 30.4% | U251 CNS 33.6% | PC-3 prostate 32% | SK-MEL-5 melanoma 19.9% | UACC-62 melanoma 35.1% | LOX IMVI melanoma 39.3% | SK-MEL-28 melanoma 71.3%

CC1=NC2=Nn3c(c4cnn(-c5ccccc5)c4n/c3=N\N)NN2C(c2ccccc2)=C1
inactive: HCT-15 colon 99% | HT29 colon 98.6% | SNB-75 CNS 67% | SNB-19 CNS 98.4% | U251 CNS 99% | PC-3 prostate 90.5% | SK-MEL-5 melanoma 91% | UACC-62 melanoma 77.6% | LOX IMVI melanoma 92% | SK-MEL-28 melanoma 102%
